Source: publication PMC5540273 (PLoS ONE, 2017)

Tests used:
MEK2 = system: T1, MEK2
T1 construct: gene MAP2K2

MINK = system: T2, MINK
T2 construct: gene MINK1
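Further: kd values determined as follow-up on hits from a single-replicate KINOMEscan panel screen.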

Cn1c(=O)c(F)c(Nc2ccc(I)cc2F)c2c(=O)n(OC[C@H](O)CO)cnc21
Kd (MEK2): 200 nM

COc1cc2nccc(Nc3cccc(Oc4ccccc4)c3)c2cc1OC.Cl [GW284543]
Kd (MEK2): 270 nM

O=C(Nc1ccc2c(c1)OCO2)NC1CCN(c2ccnc(NCc3ccc(F)cc3)n2)CC1 [GSK1379859]
Kd (MELK): > 10000 nM

Nc1nc(-c2ccccc2F)c(-c2ccnc3ccccc23)s1 [GW560459]
Kd (MINK): 1700 nM

COc1ccc(CNC(=O)NC2CCN(c3ccnc(Nc4ccc(F)cc4)n3)C2)cc1 (centres unmarked) [GSK1379706]
Kd (MINK): > 10000 nM

Cc1cccc(-c2nc(Nc3ccc4c(cnn4C)c3)c3ccccc3n2)n1 [GW876731]
Kd (MKNK1): > 10000 nM

Nc1n[nH]c2ncc(-c3ccccc3)cc12 [SB-517081]
Kd (MKNK2): 260 nM

O=C(Nc1n[nH]c2nc(-c3ccccc3)c(Br)cc12)C1CC1 [SB-708998]
Kd (MST1R): > 10000 nM

COc1ccc(-c2cc3c(C)nc(N)nc3n([C@H]3CC[C@H](OCCO)CC3)c2=O)cn1
Kd (MTOR): 3.3 nM

COc1ccc(-c2cc3c(C)nc(N)nc3n([C@H]3CC[C@H](O)CC3)c2=O)cn1
Kd (MTOR): 4.8 nM

COc1cc2ncn(-c3cc(OCc4ccncc4)c(C(N)=O)s3)c2cc1OC [GSK336313]
Kd (MUSK): > 10000 nM
